Here are results for eleven compounds from PubChem BioAssay (NCATS).

Values joined by “and” are separate entries in the source; they are usually repeats but may differ in a detail not shown here. Identical values can stand only once. Inconclusive results are not listed. Active and inactive are the calls of the source. Unless noted, calls follow the shape of the dose curve; as a rule, active = well fitted curve in the direction sought with a large enough effect; inconclusive = small, poorly fitted or top-dose-only effect, or another doubt; inactive = no such curve, though single readings can be large; an effect the other way counts as inactive or inconclusive.

In experiment [1] the target is Alpha-galactosidase A (Homo sapiens) (UniProt P06280). Nature of the experiment: Counterscreen for Glucocerebrosidase Inhibitors: qHTS Assay for Human alpha-Galactosidase at pH 4.5 (AID 992). Also: 0% is about no effect. The gist of the method: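 Read-out is 4-methylumbelliferone fluorescence (365 nm excitation, 440 nm emission) after a pH 10 NaOH/glycine stop. Reactions held 2 nM enzyme and 80 uM substrate at pH 4.5 for 20 min at room temperature.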
Alpha-galactosidase A (Homo sapiens), sequence (P06280 whole entry, looked up): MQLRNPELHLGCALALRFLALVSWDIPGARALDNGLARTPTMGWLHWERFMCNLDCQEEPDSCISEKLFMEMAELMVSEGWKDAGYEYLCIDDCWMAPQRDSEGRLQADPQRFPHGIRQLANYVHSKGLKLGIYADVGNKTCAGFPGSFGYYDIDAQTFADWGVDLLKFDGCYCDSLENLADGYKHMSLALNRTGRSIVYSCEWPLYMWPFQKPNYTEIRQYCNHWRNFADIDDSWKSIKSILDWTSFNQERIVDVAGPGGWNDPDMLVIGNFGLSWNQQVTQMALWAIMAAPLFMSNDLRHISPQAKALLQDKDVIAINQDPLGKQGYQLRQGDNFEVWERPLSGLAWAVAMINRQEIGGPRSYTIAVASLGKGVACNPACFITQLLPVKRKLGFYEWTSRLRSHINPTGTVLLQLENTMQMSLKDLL
(Counterscreens check selectivity or assay interference.)

In experiment [2] the target is alpha-glucosidase (Oryza sativa, rice) (UniProt Q653V4). Briefly: Counterscreen for Glucocerebrosidase Inhibitors: qHTS Assay for Rice alpha-Glucosidase at pH 5.0 (AID 997).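 Also: 0% = full activity with enzyme and -100% = basal without enzyme.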 The gist of the method:
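Rice alpha-glucosidase (4 nM final) with 400 uM 4-methylumbelliferyl-alpha-D-glucopyranoside in citrate buffer pH 5.0, 20 min at room temperature, stopped at pH 10; fluorescence 365/440 nm, compounds 0.7 nM–77 uM, AC50 from Hill fits.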

Experiment [3] in a line: Validation of Assay for Modulators of Lamin A Splicing (AID 1459; active = well fitted curve in the direction sought with a large enough effect in the signal ratio; the % refers to the signal ratio;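 also: cells exposed to compound for two days before reading; 0% is about no effect; ratio rise marks activators and ratio drop marks inhibitors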). The gist of the method:
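Dual-reporter HeLa S3 line (lamin A-EGFP minigene, DsRed2) treated with compounds 48 hrs, 0.5% DMSO final. Endpoint: EGFP/DsRed2 total intensity ratio from laser-scanning microplate cytometry.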

Experiment [4] can be described thus: qHTS Assay for Lipid Storage Modulators (AID 1519; calls by dose curve; as to activity change, negative = inhibition: % is scaled to controls: 0 for no effect and ±100 for the full control effect). To be noted: Drosophila S3 cells, BODIPY lipid droplet/cell ratio, laser cytometry, cells loaded with oleic acid. The gist of the method:
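Cells seeded at 5,000 per well were treated with compounds over a concentration series and loaded with oleic acid (400 uM, as added). Lipid droplet fluorescence (488 nm excitation, 500-530 nm channel) was read by laser-scanning cytometry and normalized to 20 uM Triacsin C.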
On the technique in general: qHTS replaces the single test concentration by a dilution series.

Experiment [5] has as its target DNA repair nuclease/redox regulator APEX1 (Homo sapiens) (UniProt P27695). Briefly: qHTS Validation Assay for Inhibitors of the Human Apurinic/apyrimidinic Endonuclease 1 (APE1) (AID 1705;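 also: TAMRA fluorescence gain over two minutes as APE1 cuts a quenched THF abasic duplex; % is scaled to controls: 0 for no effect and ±100 for the full control effect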). The gist of the method:
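Substrate: 50 nM final fluorophore/quencher THF-abasic duplex. Enzyme preincubated with compounds 15 min, RT. Progress derived from fluorescence difference, third minus first kinetic read.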

Experiment [6] in a line: Counterscreen for APE1 Inhibitors: Fluorescent Dye Displacement Validation Assay (AID 1707).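 Also: plate controls were ThO with dsDNA and no compound for no effect and ThO without dsDNA for full effect.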 The gist of the method: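 ThO 250 nM + dsDNA 50 nM (THF abasic site, 5'-TAMRA), Tris-HCl pH7.5/50mM NaCl/2 mM MgCl2/0.01% Tween-20; compounds pin-transferred; ex 480/em 540 nm endpoint. Neutral = no compound; no-DNA ThO wells = negative control.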
Experiment [7] is described as follows: Cell Viability - LYMP1-002 - Assay at 40 hr (AID 994). Also: potency is read from the fitted curve at half-maximal effect; nearly all actives have a fitted effect of over 60% in size. The gist of the method: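 Human lymphoblastoid cells, 2500/well in complete medium, were preincubated 5 hr at 37 C, then exposed to compounds for 40 hr at 37 C. Intracellular ATP was read by CellTiter-Glo luminescence after 30 min at room temperature; AC50 from Hill-equation fits.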
[8] abbreviates: measured here: cell count channel max response.
The mark [9] stands for this setting: measured here: lipid channel max response.

DNA repair nuclease/redox regulator APEX1 (Homo sapiens), sequence (P27695 whole entry, looked up): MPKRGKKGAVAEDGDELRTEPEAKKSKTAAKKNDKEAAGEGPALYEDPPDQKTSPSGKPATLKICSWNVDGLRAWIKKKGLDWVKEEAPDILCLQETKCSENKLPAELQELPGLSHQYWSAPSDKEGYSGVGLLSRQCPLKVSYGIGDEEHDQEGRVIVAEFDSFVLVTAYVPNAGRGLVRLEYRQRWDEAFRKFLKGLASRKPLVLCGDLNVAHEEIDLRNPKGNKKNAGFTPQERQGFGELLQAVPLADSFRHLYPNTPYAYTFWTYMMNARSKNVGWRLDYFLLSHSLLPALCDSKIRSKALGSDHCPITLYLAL

As for `CCCCNc1ccc(C(=O)OCCN(C)C)cc1`, the compound was classed as inactive in experiment [1], in experiment [2], in experiment [3] and in experiment [6]. Further, the activity change, negative = inhibition in experiment [4] (at 25.7 µM (top of the series)) is 3.23% (inactive); in experiment [4] (at 57.5 µM (top of the series)), 14.3% (inactive). Also, the max response was -0.19% and 24.9% in experiment [4] (setting [8]); 3.57% and 43.3% in experiment [4] (setting [9]). Besides, the Potency entry in experiment [5] was “inactive”.
`COCCOC(=O)C1=C(C)NC(C)=C(C(=O)OC(C)C)C1c1cccc([N+](=O)[O-])c1` (configuration not stated): the outcome in experiment [3] and in experiment [6] was inactive. The activity change, negative = inhibition in experiment [4] (at 57.5 µM (top of the series)) is 10.8% (inactive) and 3.42% (inactive). The max response in experiment [4] (setting [8]) was 12.3% and 59.2%; in experiment [4] (setting [9]), 26.9% and 56.5%. The Potency entry in experiment [5] is “inactive”.
For `COc1cc(C(=O)OCCCN2CCCN(CCCOC(=O)c3cc(OC)c(OC)c(OC)c3)CC2)cc(OC)c1OC`, the outcome in experiment [1], in experiment [2], in experiment [3] and in experiment [6] was inactive. The activity change, negative = inhibition in experiment [4] (at 25.7 µM (top of the series)) is -0.679% (inactive). Also, the max response is 11.7% in experiment [4] (setting [8]) and 8.49% in experiment [4] (setting [9]). Besides, the Potency result in experiment [5] is “inactive”.
Turning to `COc1ccc(CCN(C)CCCC(C#N)(c2cc(OC)c(OC)c(OC)c2)C(C)C)cc1OC` (configuration not stated), the result in experiment [3] and in experiment [6] was inactive. Moreover, in experiment [5], the Potency entry was “inactive”.
Consider `CCOC(=O)C1=C(C)NC(C)=C(C(=O)OC)C1c1cccc([N+](=O)[O-])c1` (configuration not stated), for which the compound was called inactive in experiment [3] and in experiment [6]. The activity change, negative = inhibition in experiment [4] (at 57.5 µM (top of the series)) is 1.63% (inactive). The results for the max response in experiment [4] (setting [8]) and in experiment [4] (setting [9]) were -3.59% and -4.4%, respectively. In experiment [5], the Potency entry is “inactive”.
As for `CN/C(=C\[N+](=O)[O-])NCCSCc1ccc(CN(C)C)o1`, the call in experiment [1], in experiment [2], in experiment [3] and in experiment [6] was inactive. The activity change, negative = inhibition was -0.0815% (inactive) in experiment [4] (at 25.7 µM (top of the series)); 4.77% (inactive) and 9.42% (inactive) in experiment [4] (at 57.5 µM (top of the series)). Moreover, the max response in experiment [4] (setting [8]) is 4.03% and -18.5% and 18.2%; in experiment [4] (setting [9]), 2.82% and -19.9% and 33.3%. Also, the Potency entry in experiment [5] was “inactive”.
For the compound `COC(=O)[C@H]1[C@H]2C[C@@H]3c4[nH]c5cc(OC)ccc5c4CCN3C[C@H]2C[C@@H](OC(=O)c2cc(OC)c(OC)c(OC)c2)[C@@H]1OC`, the result in experiment [1], in experiment [2], in experiment [3] and in experiment [6] was inactive. The Potency in experiment [7] was 50.1 µM (active). Also, the Potency result in experiment [5] was “inactive”.
Take `CC(C)COCC(CN(Cc1ccccc1)c1ccccc1)N1CCCC1` (configuration not stated): the outcome in experiment [3] and in experiment [6] was inactive. The activity change, negative = inhibition in experiment [4] (at 57.5 µM (top of the series)) was 2.08% (inactive). Also, the max response in experiment [4] (setting [8]) is 20%; in experiment [4] (setting [9]), 26.2%. Further, in experiment [5], the Potency entry is “inactive”.
On to `C#CCN(C)CCCOc1ccc(Cl)cc1Cl`, for which the result in experiment [2], in experiment [3] and in experiment [6] was inactive. Also, the activity change, negative = inhibition in experiment [4] (at 25.7 µM (top of the series)) is -0.841% (inactive). Further, the values for the max response in experiment [4] (setting [8]) and in experiment [4] (setting [9]) were -6.58% and -5.76%, respectively. In experiment [5], the Potency entry is “inactive”.
Regarding `CCN(CC)CC(=O)Nc1c(C)cccc1C`, the result in experiment [1], in experiment [2], in experiment [3] and in experiment [6] was inactive. The activity change, negative = inhibition in experiment [4] (at 25.7 µM (top of the series)) is 0.593% (inactive); in experiment [4] (at 57.5 µM (top of the series)) it was 2.9% (inactive). Also, the max response in experiment [4] (setting [8]) was -1.17% and 18.4%; in experiment [4] (setting [9]) it was 2.13% and 21.4%. For the same compound, the Potency entry in experiment [5] was “inactive”.
For `Cc1nc2ccccn2c(=O)c1CCN1CCC(C(=O)c2ccc(F)cc2)CC1`, the result in experiment [1], in experiment [2], in experiment [3] and in experiment [6] was inactive. The activity change, negative = inhibition in experiment [4] (at 57.5 µM (top of the series)) was 16.1% (inactive). For the same compound, the max response in experiment [4] (setting [8]) turned out to be 7.37%; in experiment [4] (setting [9]), 24.1%. In experiment [5], the Potency result is “inactive”.
